Reference: PubChem BioAssay AID651593 (National Center for Advancing Translational Sciences (NCATS), 2012)
Several values for one entry are separate records, joined by “and”; a condition that tells them apart may be missing. Identical values can stand only once. Hit rate of the full screen: of about 1,100 compounds, about 860 (78%) were called active. About 19% were inconclusive and are not listed. Calls follow the shape of the dose curve; as a rule, active = well fitted activation curve with a large enough effect; inconclusive = small, poorly fitted or top-dose-only effect; inactive = flat fitted curve, though single readings scatter. So high a share suggests a set chosen from earlier hits. The list shows a part of the results.

Test: qHTS of Nrf2 Activators: Hit Validation in Primary Assay; also: nearly all actives have a fitted effect of over 70% in size; as to activation: 0% is about no effect
Details: Nrf2/ARE reporter cell assay; Potency: activation; series mostly up to 46.1 µM; activation: at the top concentration
Summary of the method: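 Luminescence from Steady-Glo lysis reagent, read after 30 min, reported ARE-luciferase activity in AREc32_fluc stable cells. Compounds were tested at several concentrations, incubated 24 h at 37 °C with 5% CO2 following overnight seeding.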
Potency is read from the fitted curve at half-maximal effect.

Potency, active:
O=C(Nc1cc2nn(-c3ccccc3)nc2cc1Cl)c1ccco1 1.64 µM, O=C(c1ccc(S(=O)(=O)Cc2ccccc2Cl)c([N+](=O)[O-])c1)N1CCOCC1 18.4 µM, CCCn1c(-c2cccs2)nc2nc3ccccc3nc21 1.84 µM, C/C(=N\Nc1ccccn1)c1ccc(Br)s1 7.31 µM, Cc1cc(-c2cccs2)nc(-n2cccc2)n1 5.17 µM, O=[N+]([O-])c1cnccc1-n1nnc2ccccc21 18.4 µM, Clc1cccc(Cl)c1/C=N\Nc1nccs1 9.2 µM, Fc1ccc(-c2nc3c4ccccc4ccn3c2Cc2ccccc2C(F)(F)F)cc1 7.31 µM, CCN(C(=O)Cn1nnc2sc(-c3ccccc3)cc2c1=O)c1cccc(C)c1 2.31 µM, CSc1nc(Oc2ccc(Cl)cc2)c2sccc2n1 6.51 µM, COC(=O)c1ccc2nc(-c3ccc(F)cc3)c(CC3CCCCC3)n2c1 9.2 µM, CCn1c(=N)n(CC(=O)c2cccc([N+](=O)[O-])c2)c2ccccc21 2.31 µM, Clc1ccc(C=Cc2ccccn2)cc1 5.17 µM, O=Cc1c(NCc2ccco2)nc2ccccn2c1=O 1.64 µM, c1ccc(N/N=C2\CCCc3ccccc32)nc1 14.6 µM, COc1ccc(OC)c(/C=C2\SC(=S)N(Cc3cccnc3)C2=O)c1 5.17 µM, O=C1C=C(C#Cc2ccccc2)C[C@@H](c2ccc(F)cc2)C1 11.6 µM, O=C(Nc1cccn2ncnc12)c1cccc(C(F)(F)F)c1 18.4 µM, O=C(Nc1nnc(-c2cccs2)s1)C1CC1 9.2 µM, S=C(NNc1ccc2ccccc2c1)NC1CCCCC1 13 µM, Cc1cccc(N=C/C(C(=O)C(F)(F)F)=C(\O)c2ccco2)c1 20.6 µM, COc1ccc(OC)c(C(=O)Nc2c(O)ccc3ccccc23)c1 5.8 µM, Cc1ccc(C(=O)Nc2nc(-c3ccco3)c(-c3ccco3)s2)o1 0.92 µM, N#Cc1ccccc1N/C=C/C(=O)c1ccc(Cl)cc1 2.31 µM, Cc1cc(C)n2nc(/C(C#N)=C/c3ccccn3)c(C#N)c2n1 18.4 µM, NC(=O)c1ccsc1NC(=O)COC(=O)[C@@H]1CCCN1C(=O)c1cccs1 6.51 µM, Cc1cccc(NC(=O)C2CC(=O)N/C(=N/N=C/c3ccco3)S2)c1 (centres undefined) 2.06 µM, O=C(CC1S/C(=N/N=C/c2ccco2)NC1=O)Nc1ccccc1 (centres undefined) 1.84 µM, Clc1ccc(/C=N/Nc2nnc(Cl)c3ccccc23)cc1 2.31 µM, Cc1nc2ccccc2c(=O)n1NCc1cc(Br)cs1 2.59 µM, O=[N+]([O-])c1ccc(NN=Cc2ccco2)nc1 0.731 µM, Cc1c(C(=O)NCc2ccco2)oc2c(Cl)cccc12 1.46 µM, Cc1cc(C)c(C#N)c(SCC(=O)c2ccccc2)n1 14.6 µM, CCSc1ncc(Cl)c(C(=O)Nc2ccccc2)n1 4.61 µM, COc1ccccc1NC(=O)c1cnc(SCC(=O)NCCc2ccccc2)n(C)c1=O 3.66 µM, COC(=O)C1=C(C)NC(=O)/C1=C\c1ccco1 3.66 µM, Cc1ccc(C)c(-c2nnc(NC(=O)c3ccc([N+](=O)[O-])o3)o2)c1 2.91 µM, O=C(CSc1nc2ccccc2s1)N/N=C/c1ccco1 8.2 µM, O=C1Nc2ccccc2SC1=Cc1ccccc1 2.91 µM, COCCNc1ccc(-c2nc(-c3ccco3)no2)cc1[N+](=O)[O-] 1.46 µM, C/C(=N\NC(=O)COc1ccccc1[N+](=O)[O-])c1cccs1 6.51 µM, O=C1c2cccc3cccc(c23)C(=O)N1Cc1ccco1 5.17 µM, O=[N+]([O-])c1cccc(-c2nc(-c3ccccn3)no2)c1 2.06 µM, O=C(Nc1ccc(OC(F)F)cc1)c1ncc(Cl)c(Cl)c1Cl 16.4 µM, CCN(CC)CCNC(=O)C(Cl)=C1C(Cl)=C(Cl)C(Cl)=C1Cl 3.66 µM, CC(=O)Oc1ccc(-c2nc3c(C)cccc3c(=O)o2)cc1 9.2 µM, O=C(N/N=C/C(Br)=C/c1ccccc1)c1ccc([N+](=O)[O-])cc1 18.4 µM, COc1ccc(OC)c(C=C2CCc3ccccc3C2=O)c1 2.91 µM, Brc1ccc(-c2nnc(-c3cccnc3)c3conc23)cc1 0.517 µM, CCOC(=O)CCn1c(=O)c2cccn2c2cccnc21 18.4 µM, CNc1ccccc(C(=O)/C=C/c2ccccc2OC)c1=O 20.6 µM, Cc1cc(C)n(S(=O)(=O)/C=C/c2ccccc2)n1 4.61 µM, COC(=O)c1sccc1NC(=O)c1cccc(F)c1 18.4 µM, COc1cccc(NC(=O)c2nn(C)cc2Br)c1 16.4 µM, COc1c(C(=O)Nc2nnc(C3CC3)s2)csc1Cl 8.2 µM, CCCc1cc(C(N)=O)c(NC(=O)c2ccco2)s1 4.61 µM, COc1cccc(C(=O)Oc2ccccc2/C=C\C(=O)c2cc3ccccc3o2)c1 3.66 µM, CCc1c(C)sc(NC(=O)c2ccco2)c1C#N 7.31 µM, COc1ccc(Cl)cc1NC(=O)CCS(=O)(=O)c1cccc2nonc12 16.4 µM, CCc1cc2c(NCc3ccco3)ncnc2s1 3.66 µM, Brc1ccc2nc(-c3ccco3)c(Cc3ccsc3)n2c1 20.6 µM, COC(=O)c1sc(NC(=O)c2ccco2)nc1C 10.3 µM, O=C(Oc1cccc(-c2cnc3ccccc3n2)c1)c1ccco1 3.26 µM, FC(F)(F)c1cc(-c2ccco2)nc(NCc2ccco2)n1 11.6 µM, Nc1ccccc1C=C1Cc2ccccc2C1=O 3.66 µM, COC(=O)c1ccccc1NC(=O)c1cccs1 14.6 µM, C/C(=N\Nc1ccccn1)c1cccs1 14.6 µM, O=C(N/N=C/c1ccco1)Nc1ccccc1 8.2 µM, Cc1ccc(CNC(=O)c2sccc2-n2cccc2)cc1 5.17 µM, Cc1cc(N2CCOCC2)n2nc(-c3cccc(F)c3)cc2n1 1.46 µM, O=C(/C=C/c1cccs1)c1ccco1 20.6 µM, O=[N+]([O-])c1cccc(-c2nnc(-c3ccccc3)o2)c1 7.31 µM, CC(C)C(=O)Nc1nnc(-c2ccco2)s1 5.8 µM, O=C(COC(=O)c1cc2ccccc2cc1O)Nc1ccccc1F 20.6 µM, N#C/C(=C(/O)c1ccco1)c1nc2ccccc2s1 1.64 µM and 2.06 µM, CCOC(=O)c1c(NC(=O)/C=C/c2ccc(C)o2)sc(C)c1C 3.26 µM, CCOC(=O)c1sc(NC(=O)c2ccccc2F)c(C(N)=O)c1C 2.31 µM, Cc1cc(=O)oc2cc(NC(=O)c3ccccc3Cl)ccc12 2.91 µM, O=C(Nc1cc(Br)ccc1O)c1cnn2c(C(F)F)cc(C3CC3)nc12 3.26 µM, O=C(N/N=C\c1ccco1)Nc1cccc(Cl)c1 2.31 µM, COc1ccc(C2CC(c3cccs3)=Nc3ccccc3S2)cc1OC (centres undefined) 20.6 µM, COc1ccccc1NC(=O)c1ccc(Cl)c(S(=O)(=O)NCc2ccco2)c1 10.3 µM, COC(=O)c1sccc1NC(=O)c1ccc(Br)o1 9.2 µM, CS(=O)(=O)Nc1ccc(C(=O)Nc2cccc([N+](=O)[O-])c2)cc1 7.31 µM, CN(C)CCN(C(=O)/C=C/c1cccs1)c1nc2c(F)cc(F)cc2s1 2.91 µM, N#Cc1sc2nc(-c3ccccc3)cc(C(F)(F)F)c2c1N 2.59 µM, CCC(CC)c1nnc(NC(=O)/C=C/c2ccco2)s1 1.46 µM, Cc1ccc([N+](=O)[O-])c(OCc2ncc(Cl)n2C)c1 18.4 µM, COc1ccc(NC(=O)Nc2nnc(-c3ccccc3F)s2)cc1 1.84 µM, CCCc1nc([N+](=O)[O-])c(S(=O)(=O)c2ccccc2)n1CC(C)C 3.26 µM, C=CCc1cccc(C=Nc2cc(Br)ccc2O)c1O 3.26 µM, CCn1c(SCC(=O)N/N=C/C=C/c2ccco2)nc2ccccc21 1.46 µM, Cc1ccc([N+](=O)[O-])cc1NC(=O)c1ccc(C(C)(C)C)cc1 4.61 µM

activation, inactive:
CCc1nn2c(-c3ccco3)ccnc2c1-c1ccccc1 9.08%, O=[N+]([O-])c1cc(Cl)cc(/C=N/Nc2nc3ccccc3s2)c1O 16.4%, C/C(=N\NC(=S)NCC(C)(C)C)c1cc(F)cc(F)c1O 7.88%, COc1ccc([C@H]2Cc3cccc(O)c3C(=O)O2)cc1O 4.39%, Cc1cc(N/N=C/c2c(O)ccc3ccccc23)nc(-c2ccccc2O)n1 12.2%, c1ccc(-c2ccc3c(c2)NC(C2Nc4cc(-c5ccccc5)ccc4O2)O3)cc1 (centres undefined) 3.34%
